In PubChem BioAssay AID720519 (National Center for Advancing Translational Sciences (NCATS), 2013) one finds Potency data, which are given here for 16 molecules.

Records with an inconclusive call do not appear. A call without a number means that no potency is given here. Calls of active or inactive are those of the source. The call rests on the fitted dose curve; in most records, active means well fitted activation curve with a large enough effect; inconclusive means small, poorly fitted or top-dose-only effect; inactive means flat fitted curve, though single readings scatter.

The nature of this assay: qHTS for Inhibitors of Cell Surface uPA Generation: Confirmatory Assay for Cherry-picked Compounds. The conditions noted are these: cell surface uPA activity generation, qHTS confirmation; series mostly up to 115 µM. In outline: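 RAW 264.7 cells at 4000/well, incubated overnight, then treated with compounds. After 24 h at 37 C, viability was read by ATPlite luminescence. An increase in signal indicates blocked uPA-dependent LF entry.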
(In general: Quantitative high-throughput screening tests each substance at several concentrations.)
`COc1ccccc1N1CCN(C2CC(=O)N(c3ccccc3)C2=O)CC1` (stereo unspecified): the Potency entry was “inactive”.
With `CC(C)Cn1cnc2c(N)nc3ccccc3c21`, the Potency result is “inactive”.
With `Cc1cc(=O)[nH]c2c(C)cc(S(=O)(=O)Nc3ccc(O)cc3)cc12` the entry was “inactive”.
The result for `COc1cc(NS(=O)(=O)c2ccc(NC(=S)NC(=O)COc3ccccc3OC)cc2)nc(OC)n1` reads “inactive”.
For `Cc1ccc(S(=O)(=O)NNC(=O)c2ccc(F)cc2)cc1`, the Potency result is “inactive”.
On to `CCOc1cc(N2CCOCC2)c(OCC)cc1NC(=O)c1[nH]c(C)c(C(C)=O)c1C`, for which the Potency result was “inactive”.
With `Cc1cc(N2C(=O)C(O)=C(C(=O)c3ccco3)C2c2ccc(Cl)cc2)no1` (stereo unspecified) the entry was “inactive”; with `COc1ccccc1NNC(=O)C(O)(c1ccccc1OC)c1ccccc1OC`, “inactive”; with `C[C@]12CCC(O)CC1CCC1C2CC[C@]2(C)C(c3cc(C(F)(F)F)n[nH]3)CCC12` (stereo partly specified), “inactive”.
With `Cc1ccc(C2=NS(=O)(=O)N(C)C(C(=O)NC3CCCC3)=C2)cc1`, the Potency entry was “inactive”.
With `C=CCn1c(SCCN2C(=O)c3ccccc3C2=O)nc2scc(-c3ccc(F)cc3)c2c1=O` the entry was “inactive”; with `C/C(=N\NC(=O)c1ccccc1)c1c(C)[nH]n(-c2ccccc2)c1=O`, “inactive”.
With `CCOc1cc(S(=O)(=O)NC2CC(C)(C)NC(C)(C)C2)ccc1Cl` the entry was “inactive”; with `CCC(=O)N(Cc1cc2ccc(C)cc2[nH]c1=O)c1ccccc1OC`, “inactive”.
For `CCC(NC(=O)Cc1c(C)c2c(cc(C)c3c(C)c(C)oc32)oc1=O)C(=O)O` (stereo unspecified), the Potency entry is “inactive”.
`Cc1ccc(C)c(N2N=C(C(=O)N(CC(C)C)c3c(N)n(Cc4ccccc4)c(=O)[nH]c3=O)CCC2=O)c1`: the Potency entry was “inactive”.
